# In the library only some 7.3% were active in any assay of this set; here they are far more common.
# NPC1 promoter act: qHTS Assay for NPC1 Promoter Activators | Huh7 NPC1 promoter luciferase reporter, 24 h | Potency, µM (top dose mostly 9.22 µM), inactives show at the highest dose activation, hits mostly activators | actives 2.4% (n = 320,000) | AID 485313, 2010; note: % of control where 0% means no effect; nearly all actives have a fitted effect of over 60% in size
#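 Compounds in DMSO were transferred onto Huh7 NPC1-luciferase reporter cells pre-incubated 2 h; after 24 h at 37 °C, Amplite reagent was dispensed and luminescence recorded 10 min later.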
# ELG1 genotoxic: qHTS screen for small molecules that induce genotoxicity in human embryonic kidney (HEK293T) cells expressing luciferase-tagged ELG1; HEK293T ELG1-luciferase reporter, luminescence, 16 h; Potency, µM (doses to about 46 µM), inactives show at the top dose activity change, positive = activation, actives largely listed as activators; actives 1.3% (n = 330,000); AID 504466, 2011; note: % of control where 0% means no effect; nearly all actives have a fitted effect of over 60% in size
#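 ELG1-luciferase HEK293T cells, 2,000/well; compound pinned in; 16 hr, 37 °C, 5% CO2; ONE-Glo, 30 min RT; luminescence on CCD imager.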
# SMN2 splice up: qHTS Assay for Enhancers of SMN2 Splice Variant Expression | HEK293 SMN2-luciferase splicing reporter, luminescence, 30-36 h | Potency, µM (doses to about 46.1 µM), without a hit: at the highest dose activity change, positive = activation, most hits filed as activators | actives 2.8% (n = 210,000) | AID 1458, 2008; note: % of control where 0% means no effect; nearly all actives have a fitted effect of over 55% in size
#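 HEK293 cells carry an SMN2 […]–luciferase reporter in which exon 7 inclusion puts luciferase in frame. Cells were plated 10-12 h before compound addition, then incubated 30-36 h at 37C. ONE-Glo luminescence was read; sodium butyrate at 4.5 mM final served as control.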
# Rab9 promoter act: qHTS Assay for Rab9 Promoter Activators | Huh7 Rab9 promoter-luciferase reporter, luminescence, 24 h | Potency, µM (doses to about 9.22 µM), for the others: at the highest dose activation, negative = inhibition, most hits filed as activators | actives 2.8% (n = 320,000) | AID 485297, 2010; note: % of control where 0% means no effect; nearly all actives have a fitted effect of over 60% in size
#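 Rab9 promoter-driven luciferase in stably transfected Huh7 cells; 1500 cells/well rested 2 h, exposed to compound in DMSO for 24 h at 37 °C, 5% CO2. Luminescence read 10 min after adding luciferase reagent at ambient temperature.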
# FLuc modulator: qHTS profiling assay for firefly luciferase inhibitor/activator using purifed enzyme and Km concentrations of substrates (counterscreen for miR-21 project). Luciferin 4-monooxygenase (Photinus pyralis), P08659. purified FLuc, Km substrates, luminescence inhibition. Potency, µM (top dose mostly 57.5 µM), inactives show top-dose activity change, negative = inhibition, hits mostly inhibitors. actives 6.9% (n = 360,000);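 note: plate controls were vehicle for no effect and reference inhibitor for full effect; nearly all actives have a fitted effect of over 55% in size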
# Target sequence (P08659 whole entry, looked up): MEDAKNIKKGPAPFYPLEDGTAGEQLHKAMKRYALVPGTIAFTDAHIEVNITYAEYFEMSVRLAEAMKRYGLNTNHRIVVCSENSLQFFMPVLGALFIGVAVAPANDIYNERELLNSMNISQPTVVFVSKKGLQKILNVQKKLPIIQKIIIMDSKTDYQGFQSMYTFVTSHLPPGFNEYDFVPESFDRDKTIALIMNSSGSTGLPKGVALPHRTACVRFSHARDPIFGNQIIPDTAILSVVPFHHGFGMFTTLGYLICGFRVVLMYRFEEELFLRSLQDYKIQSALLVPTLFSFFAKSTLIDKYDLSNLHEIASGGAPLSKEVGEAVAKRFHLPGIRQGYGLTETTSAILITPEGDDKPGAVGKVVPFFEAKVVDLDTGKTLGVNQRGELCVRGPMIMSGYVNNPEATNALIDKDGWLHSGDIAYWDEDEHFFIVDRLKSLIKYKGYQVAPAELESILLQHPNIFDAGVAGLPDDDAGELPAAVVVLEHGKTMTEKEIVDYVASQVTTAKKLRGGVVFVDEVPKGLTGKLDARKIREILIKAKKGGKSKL
#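 Purified P. pyralis luciferase (10nM final) with 10uM D-luciferin and 10uM ATP (Km levels) in 50mM Tris acetate pH 7.5, 10mM Mg acetate, 0.01% Tween-20, 0.05% BSA; qHTS 6-point titration, ~60 µM downward; luminescence read.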
# KinaseGlo FLuc: Counterscreen for Luciferase (Kinase-Glo TM) Inhibition. Potency, µM (top dose mostly 38.3 µM), for inactives: top-dose activity change, negative = inhibition, hits mostly inhibitors. Luciferin 4-monooxygenase (Photuris pensylvanica), Q27757. actives 0.28% (n = 200,000). AID 1379, 2008. Kinase-Glo luciferase, ATP luminescence, 8 min; note: % is set by controls: 0 for no effect and ±100 for the full control effect; nearly all actives have a fitted effect of over 60% in size
#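 Inhibition of Kinase-Glo luciferase light generation was assessed at 10 uM ATP in pH 7.2 imidazole buffer, with luminescence measured after eight minutes at ambient temperature.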
# Active calls of the source: *; ? = inconclusive; . = not tested or not shown; [ ] = another dose, or the depositor's remark. Calls come from the whole dose curve; as a rule, active = well fitted curve in the direction sought with a large enough effect; inconclusive = small, poorly fitted or top-dose-only effect, or another doubt; inactive = no such curve, though single readings can be large; an effect the other way counts as inactive or inconclusive. Potency is the fitted concentration of half-maximal effect.
SMILES,NPC1 promoter act,ELG1 genotoxic,SMN2 splice up,Rab9 promoter act,FLuc modulator,KinaseGlo FLuc
COc1ccc(CNC(=S)Nc2cccc(OC)c2)cc1,0.4%,-2.8%,.,0.0%,2.9%,.
O=C1C=CC(=Nc2cccc3c(N=C4C=CC(=O)O4)cccc23)O1,.,.,-3.1%[9.22 µM],.,.,-2.6%[7.66 µM]
Cc1sc2ncnc(N/N=C/c3ccccc3O)c2c1C,6.1%,?,-81.0%,-12.1%,21.3µM*,-2.0%
CCOc1ccc(-n2nc3ccc(NC(=O)Cc4ccccc4)cc3n2)cc1,.,.,-6.5%,.,3.5%,.
COc1ccc(/C=C/C(=O)N(C)C2CCCCC2)cc1Br,15.7%,?,?,22.5%,23.9µM*,-2.1%
Cc1ccccc1CN1C(=O)C(O)(c2c[nH]c3ccccc23)c2cc(Cl)ccc21 (configuration not stated),.,.,-5.1%,.,4.7%,.
Cc1ccc(NC(=O)N2CC3CCCN3c3ccccc32)c(C)c1 (configuration not stated),.,.,.,.,-11.4%,.
O=C(CCC1N=C2c3ccccc3N=C(SCc3ccc(F)cc3)N2C1=O)NCCc1ccccc1 (configuration not stated),.,.,.,.,2.1%,.
Cc1ccc(-c2nnc(N(C)C(=O)c3cccnc3)s2)cc1,3.16µM*,16.8%,27.2%,3.55µM*,8.49µM*,-8.9%
CCCCC(=O)Nc1ccc2c(c1)oc1ccccc12,?,?,14.1µM*,3.55µM*,8.49µM*,2.0%
CCNC(=S)Nc1ccc(N2CCCCC2)cc1,26.2%,15.1%,17.8µM*,24.7%,-14.3%,-0.6%
N#C/C(=N\Nc1ccc(F)cc1)C(=N)N1CCCCC1,0.562µM*,1.64µM*,.,0.631µM*,3.01µM*,-12.7%
CCn1c(/C=N/n2cnnc2)nc2ccccc21,0.3%,-0.3%,-22.2%,8.9%,-0.4%,-0.2%
CCC(C)(C)C1CCc2[nH]nc(C(=O)N/N=C(\C)c3ccco3)c2C1 (configuration not stated),3.16µM*,?,.,1.12µM*,2.39µM*,.
CC(=O)Nc1ccc(SCC(=O)Nc2ccc3c(c2)OCCO3)cc1,.,8.2%,.,.,.,.
O=C(Cn1cc(S(=O)(=O)Cc2ccccc2Cl)c2ccccc21)Nc1ccc(F)cc1F,.,.,.,.,2.4%,.
CCn1c(C)c(/C=N/Nc2nc3ccccc3s2)c2ccccc21,?,0.1%,-25.4%,11.8%,13.5µM*,-5.0%
COc1cc(Cl)c(C)cc1NC(=O)CCCN1C(=O)C(c2ccccc2)Oc2cccnc21 (configuration not stated),.,.,.,.,-10.6%,.
Cc1cccc(-c2cnn(-c3ccccc3)c2N)c1,?,?,.,3.55µM*,6.75µM*,.
Cc1nn2c(-c3ccccc3)ccnc2c1-c1ccccc1,?,?,-21.5%,?,5.36µM*,0.0%
CCOC(=O)c1c(C)oc2nc(C)nc(NCc3cccc(OC)c3)c12,.,.,.,.,3.0%,.
O=c1oc2cc(O)ccc2cc1-c1ccc2c(c1)OCCO2,.,.,17.8µM*,.,.,-3.5%
Cc1cc(OCc2cc(C(=O)N(C)C(C)c3ccccn3)no2)cc(C)c1Cl (configuration not stated),?,?,.,?,19µM*,.
O=c1cnc2ccccc2n1Cc1ccc(Br)cc1,5.6%,5.8%,.,18.5%,26.9µM*,.
COc1cc(/C=C(/C(=O)c2cccs2)c2nc3ccccc3[nH]2)ccc1O,1.5%,-4.7%,-26.7%,13.0%,6.75µM*,?
Cc1c(NC(=O)c2cc([N+](=O)[O-])ccc2N2CCOCC2)cccc1-c1nc2ccccc2o1,.,.,2.8%,.,?,.
COc1ccc(NC(=O)c2cnn(-c3ccccc3)c2C)c(OC)c1,-4.5%,4.4%,.,6.3%,?,.
O=C(O)CCC(=O)Nc1ccc2ccccc2c1,.,.,-18.6%[9.22 µM],.,.,-7.1%[7.66 µM]
O=C(Nc1nnc(SCC(=O)N2CCOCC2)s1)c1ccccc1,29.8%,?,14.1µM*,?,2.69µM*,-2.9%
